# From PubChem BioAssay
# Results filed as inconclusive are left out. Active and inactive are the calls of the source. Rule as the data show it, unless noted: active = inhibition above about 80%; inactive = the rest.
# Assays:
# [1] = growth inhibition of DIPG glioma cells, dose response, cell-based, SU-DIPG-XIII, MIPE4.0, CellTiter-Glo, qHTS (AID 1347061; cut-off not given, nearly all actives have AC50 up to about 37 µM;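 also: cells exposed to compound for 48 hours before readout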); settings: SU-DIPG-XIII viability, CellTiter-Glo ATP luminescence
# [2] = growth inhibition of DIPG glioma cells, dose response, cell-based, JHH-DIPG-1, MIPE4.0, CellTiter-Glo, qHTS (AID 1347062; cut-off not given, nearly all actives have AC50 up to about 27 µM;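 as to AC50: cells exposed to compound for two days before readout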); settings: JHH-DIPG-1 viability, CellTiter-Glo ATP luminescence
# [3] = growth inhibition of DIPG glioma cells, dose response, cell-based, SU-DIPG-IV, MIPE4.0, CellTiter-Glo, qHTS (AID 1347063; cut-off not given, nearly all actives have AC50 up to about 30 µM;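 also: compound exposure lasted 48 hours before the viability readout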); settings: SU-DIPG-IV viability, CellTiter-Glo ATP luminescence
# [4] = SU-DIPG-VI glioma cell viability, MIPE4.0 library, CellTiter-Glo luminescence, qHTS (AID 1347066; cut-off not given, nearly all actives have AC50 up to about 30 µM;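 also: cells exposed to compound for 48 hours before readout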); settings: CellTiter-Glo ATP luminescence
# [5] = LFS_MB_P medulloblastoma growth inhibition, cell-based, chromothripsis tumors, cisplatin or BGB combos (AID 1671449); settings: LFS_MB_P medulloblastoma cells;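 also: cells exposed for 96 hours; 0% = vehicle DMSO and 100% = killing by high DMSO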
# [6] = HDN33 neuroblastoma growth inhibition, cell-based, chromothripsis tumors, cisplatin or BGB combos (AID 1671450); settings: HDN33 neuroblastoma cells, stronger effect = higher value;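 also: cells exposed to compound for four days; 0% = vehicle DMSO and 100% = cell killing by high DMSO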
# [7] = ICB984 medulloblastoma cell growth inhibition, synergistic combos for chromothripsis tumors, cisplatin or BGB combos (AID 1671451; call rule not given here;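 also: cells exposed for 96 hours before readout; 0% = vehicle DMSO and 100% = killing by high DMSO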); settings: ICB984 medulloblastoma cells, drug combinations, stronger effect = higher value
# [8] = LFS_MB_1R medulloblastoma cell growth inhibition, synergistic combos for chromothripsis tumors, cisplatin or BGB combos (AID 1671452); settings: LFS_MB_1R medulloblastoma cells, stronger effect = higher value;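 also: cells exposed for 96 hours before readout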
# [9] = HTB85 osteosarcoma cell growth inhibition, synergistic combos for chromothripsis tumors, BGB or cisplatin IC20 combos (AID 1671453); settings: HTB85 osteosarcoma cells, drug combinations, stronger effect = higher value;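 also: cells exposed for 96 hours before readout; 0% = vehicle DMSO and 100% = high DMSO killing control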
# [10] = CRL2098 osteosarcoma cell growth inhibition, synergistic combos for chromothripsis tumors, BGB or cisplatin IC20 combos (AID 1671454); settings: CRL2098 osteosarcoma cells, drug combinations, stronger effect = higher value;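 also: cells exposed for 96 h before readout; 0% = vehicle DMSO and 100% = killing by high DMSO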
# [11] = HD-MB03 medulloblastoma cell growth inhibition, synergistic combos for chromothripsis tumors, BGB or cisplatin IC20 combos (AID 1671455; in the data active = inhibition above about 83%;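 also: 0% = vehicle DMSO and 100% = high DMSO as cytotoxic control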); settings: HD-MB03 medulloblastoma cells, stronger effect = higher value
# [12] = UWB1.289 ovarian carcinoma cell growth inhibition, synergistic combos for chromothripsis tumors, BGB or cisplatin combos (AID 1671456); settings: UWB1.289 ovarian carcinoma cells, stronger effect = higher value;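 also: cells exposed to compound for four days; 0% = vehicle DMSO and 100% = killing by high DMSO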
# [13] = LFS_MB_2R medulloblastoma cell growth inhibition, synergistic combos for chromothripsis tumors, cisplatin combos (AID 1671457); settings: LFS_MB_2R medulloblastoma cells, stronger effect = higher value;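 also: cells exposed to compound for four days before readout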
# [14] = MDA-MB-436 breast carcinoma cell growth inhibition, synergistic combos for chromothripsis tumors, BGB or cisplatin combos (AID 1671458; call rule not given here;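 also: cells exposed for 96 hours; 0% = vehicle DMSO and 100% = killing by high DMSO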); settings: MDA-MB-436 breast carcinoma growth inhibition, drug combinations, stronger effect = higher value
# [15] = UWB1.289_BRCA1 ovarian cancer growth, cell-based, BGB or cisplatin combinations (AID 1671459); settings: UWB1.289 BRCA1 ovarian carcinoma, drug combinations, stronger effect = higher value
# [16] = human astrocyte viability loss, single and combined drugs, cytotoxicity control for chromothriptic childhood tumor combination screen, cell-based, BGB or cisplatin IC20 combos (AID 1671460); settings: Human astrocytes, drug combinations, stronger effect = higher value;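 also: cells exposed to compounds for 96 hours before viability readout; 0% = vehicle and 100% = killing control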
# [17] = growth inhibition of BT084 medulloblastoma cells, cell-based, ICGC_MB145, cisplatin and BGB IC40 combos (AID 1671461); settings: drug combinations, stronger effect = higher value;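 also: cells exposed to drugs for 96 hours; 0% = vehicle DMSO and 100% = high DMSO full killing control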
# [18] = growth inhibition of RCMB18 medulloblastoma cells, cell-based, cisplatin and BGB IC40 combos (AID 1671462); settings: stronger effect = higher value;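 also: cells exposed to compound for four days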
# [19] = growth inhibition of CRL1545 osteosarcoma cells, cell-based, cisplatin and BGB IC20 combos (AID 1671464); settings: stronger effect = higher value;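 also: cells exposed to compound for 96 hours before readout; 0% = vehicle DMSO and 100% = high DMSO killing control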
# [20] = measured here: combination with BGB IC40, at 0.05 µM
# [21] = measured here: with BGB IC20 combination, at 0.5 µM
# [22] = measured here: with cisplatin IC20 combination, at 0.5 µM
# [23] = measured here: combination with cisplatin, at 0.5 µM
# [24] = measured here: combination with cisplatin, at 5 µM
structure (smiles),measurement,setting,value
C[C@@H]1O[C@@H](O[C@@H]2C=C3CC[C@H]4[C@@H](CC[C@]5(C)[C@H](c6ccc(=O)oc6)CC[C@@]45O)[C@@]3(C)CC2)[C@H](O)[C@H](O)[C@@H]1O,AC50,[1],9.35 nM (active)
same,AC50,[2],4.69 nM (active)
same,AC50,[3],20.9 nM (active)
same,AC50,[4],7.43 nM (active)
O=C1CCC[C@@H]2[C@H]3CCCN4CCC[C@@H](CN12)[C@@H]34,outcome,[1],inactive
same,outcome,[2],inactive
same,outcome,[3],inactive
same,outcome,[4],inactive
same,inhibition,"[5]; at 0.5 µM, stronger effect = higher value",-20.9% (inactive)
same,inhibition,"[5]; measured here: combination with BGB IC20, at 0.005 µM",-26.5%
same,inhibition,"[5]; measured here: combination with BGB IC40, at 0.005 µM",-23%
same,inhibition,[5]; [20],-17%
same,inhibition,"[5]; measured here: combination with cisplatin, at 0.5 µM, stronger effect = higher value",-27.3%
same,inhibition,"[5]; measured here: combination with cisplatin, at 5 µM, stronger effect = higher value",64.5%
same,inhibition,"[6]; BGB combo, at 5 µM",59.7%
same,inhibition,[6]; at 0.5 µM,6.84% (inactive)
same,inhibition,"[6]; cisplatin combo, at 5 µM",52.4%
same,inhibition,[6]; [21],-9.69%
same,inhibition,[6]; [22],11.1%
same,inhibition,"[6]; single agent, at 5 µM",48.2%
same,inhibition,"[7]; BGB IC20 combo, at 0.005 µM",5.19%
same,inhibition,"[7]; BGB IC40 combo, at 0.005 µM",0.771%
same,inhibition,"[7]; BGB IC40 combo, at 0.05 µM",63.2%
same,inhibition,[7]; at 0.5 µM,-0.41% (inactive)
same,inhibition,"[7]; cisplatin combo, at 0.05 µM",61.6%
same,inhibition,"[7]; cisplatin combo, at 0.5 µM",2.95%
same,inhibition,"[7]; cisplatin combo, at 5 µM",-10%
same,inhibition,"[7]; measured here: 5 uM single agent, at 5 µM",1.92%
same,inhibition,[8]; at 0.5 µM,12.9% (inactive)
same,inhibition,[8]; [20],-3.79%
same,inhibition,[8]; [23],12.5%
same,inhibition,[8]; [24],79.4%
same,inhibition,[9]; at 0.5 µM,0.28% (inactive)
same,inhibition,"[9]; measured here: with BGB IC20, at 0.5 µM",0.562%
same,inhibition,"[9]; measured here: with BGB IC20, at 5 µM",39.5%
same,inhibition,"[9]; measured here: with cisplatin IC20, at 0.5 µM",-4.39%
same,inhibition,"[9]; measured here: with cisplatin IC20, at 5 µM",33.8%
same,inhibition,"[9]; single agent, at 5 µM",15.4%
same,inhibition,[10]; at 0.5 µM,11.9% (inactive)
same,inhibition,"[10]; measured here: combination with BGB at IC20, at 0.5 µM",-8.11%
same,inhibition,"[10]; measured here: combination with cisplatin at IC20, at 0.5 µM",39.2%
same,inhibition,[11]; at 0.5 µM,2.42% (inactive)
same,inhibition,"[11]; measured here: combo with BGB at IC20, at 0.5 µM",3.91%
same,inhibition,"[11]; measured here: combo with cisplatin at IC20, at 0.5 µM",-1.67%
same,inhibition,[12]; at 0.5 µM,2.22% (inactive)
same,inhibition,"[12]; measured here: inhibition with BGB combination, at 0.05 µM",4.13%
same,inhibition,"[12]; measured here: inhibition with cisplatin combination, at 0.05 µM",1.55%
same,inhibition,[13]; at 0.5 µM,0.58% (inactive)
same,inhibition,[13]; [23],8.66%
same,inhibition,[13]; [24],60.9%
same,inhibition,[14]; at 0.5 µM,-3.03% (inactive)
same,inhibition,"[14]; measured here: BGB combination, at 0.5 µM",-5.75%
same,inhibition,"[14]; measured here: BGB combination, at 5 µM",1.19%
same,inhibition,"[14]; measured here: cisplatin combination, at 0.5 µM",-10.4%
same,inhibition,"[14]; measured here: cisplatin combination, at 5 µM",1.01%
same,inhibition,"[15]; BGB combination, concentration series, at 5 µM",24%
same,inhibition,[15]; at 0.5 µM,2.45% (inactive)
same,inhibition,"[15]; cisplatin combination, concentration series, at 5 µM",16.1%
same,inhibition,[16]; at 0.5 µM,2.72% (inactive)
same,inhibition,"[16]; measured here: combo with BGB IC20, at 0.5 µM",3.13%
same,inhibition,"[16]; measured here: combo with cisplatin IC20, at 0.5 µM",4.87%
same,inhibition,[17]; at 0.5 µM,3.62% (inactive)
same,inhibition,"[17]; cisplatin combination, at 0.5 µM",3.61%
same,inhibition,"[17]; cisplatin combination, at 5 µM",62.6%
same,inhibition,"[17]; measured here: BGB IC40 combination 0.05 uM, at 0.05 µM",-11%
same,inhibition,"[17]; single agent, at 5 µM",75.7%
same,inhibition,[18]; at 0.5 µM,-5.51% (inactive)
same,inhibition,"[18]; cisplatin combo, at 5 µM",33.7%
same,inhibition,"[18]; measured here: BGB IC40 combination, at 0.05 µM",-15.6%
same,inhibition,[18]; [23],-27.9%
same,inhibition,"[18]; single agent, at 5 µM",31.3%
same,inhibition,[19]; at 0.5 µM,8.42% (inactive)
same,inhibition,[19]; [21],-16.4%
same,inhibition,[19]; [22],19.6%
same,inhibition,"[19]; single agent, at 0.05 µM",-32.9%
same,inhibition,"[19]; single agent, at 5 µM",-58%
